Measured values published in PubChem BioAssay (NCATS).
Records with an inconclusive call do not appear. Active and inactive are the calls of the source. Unless noted, calls come from the whole dose curve; as a rule, active = well fitted curve in the direction sought with a large enough effect; inconclusive = small, poorly fitted or top-dose-only effect, or another doubt; inactive = no such curve, though single readings can be large; an effect the other way counts as inactive or inconclusive.

Experiments:
[1] = biological target: Aldehyde dehydrogenase, mitochondrial (Homo sapiens) (UniProt P05091); test: qHTS for Inhibitors of the Aldehyde Dehydrogenase Family (ALDH2) Confirmatory screens (AID 2061303; active = well fitted inhibition curve with a large enough effect; title and protocol of this record describe different tests; note: nearly all actives have a fitted effect of over 45% in size; note: potency is the fitted concentration of half-maximal effect)
[2] = qHTS for Inhibitors of the Aldehyde Dehydrogenase Family (ALDH1A2, ALDH1A3, ALDH2, ALDH3A1) (AID 2061307); note: nearly all actives have a fitted effect of over 50% in size; for Potency: test system not described further here; potency is the fitted concentration of half-maximal effect
[3] = biological target: Aldehyde dehydrogenase, mitochondrial (Homo sapiens) (UniProt P05091); test: qHTS for Inhibitors of the Aldehyde Dehydrogenase Family (ALDH2) Primary screen (AID 2061308); note: nearly all actives have a fitted effect of over 55% in size; note: potency is the fitted concentration of half-maximal effect
[4] = biological target: Retinal dehydrogenase 2 (Homo sapiens) (UniProt O94788); test: qHTS for Inhibitors of the Aldehyde Dehydrogenase Family (ALDH1A2) Confirmation screens (AID 2061314); note: nearly all actives have a fitted effect of over 65% in size; note: potency is the fitted concentration of half-maximal effect
[5] = biological target: Retinaldehyde dehydrogenase 3 (Homo sapiens) (UniProt P47895); test: qHTS for Inhibitors of the Aldehyde Dehydrogenase Family (ALDH1A3) Primary screen (AID 2061315); note: potency is the fitted concentration of half-maximal effect
[6] = biological target: Aldehyde dehydrogenase 1A1 (Homo sapiens) (UniProt P00352); test: qHTS for Inhibitors of the Aldehyde Dehydrogenase Family (ALDH1A1) Confirmatory screens (AID 2061316); note: nearly all actives have a fitted effect of over 65% in size; note: potency is the fitted concentration of half-maximal effect
[7] = biological target: Retinaldehyde dehydrogenase 3 (Homo sapiens) (UniProt P47895); test: qHTS for Inhibitors of the Aldehyde Dehydrogenase Family (ALDH1A3) Confirmatory screens (AID 2061311); note: nearly all actives have a fitted effect of over 60% in size; note: potency is the fitted concentration of half-maximal effect
[8] = BET inhibitor-based combinations targeting novel dependencies in MECOM-rearranged (r) AML: SET-2 cell line (AID 2202231); conditions: SET-2 AML cells viability, CellTiter-Glo luminescence, 48 h; viability: active compounds read low, series mostly up to about 46 µM;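 note: plate controls were DMSO treated cells for no effect and wells without cells for full effect; nearly all actives have a fitted effect of over 35% in size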
How it was run: (§1)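 A 48 hr incubation preceded viability reading by CellTiter-Glo, with 15 min room-temperature development. Dose series had 11 points; normalization used DMSO and empty wells; AUC was computed and mean-centered per line as Z-AUC.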

[9] = BET inhibitor-based combinations targeting novel dependencies in MECOM-rearranged (r) AML: OCI-AML3 cell line (AID 2202232); conditions: Potency: OCI-AML3 viability;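 note: series mostly up to about 46 µM; plate controls were DMSO vehicle wells for no effect and wells without cells for full effect; nearly all actives have a fitted effect of over 35% in size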
How it was run: as §1

[10] = BET inhibitor-based combinations targeting novel dependencies in MECOM-rearranged (r) AML: MV-4-11 cell line (AID 2202233);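 note: plate controls were DMSO for no effect and blank wells for full effect; nearly all actives have a fitted effect of over 45% in size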
How it was run: (§2)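 Each compound is tested in an 11-point concentration series against 500 seeded cells/well for 48 hr. The luminescent viability signal is normalized to DMSO and blank wells, then reduced to AUC and a cell-line-centred Z-AUC.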

[11] = BET inhibitor-based combinations targeting novel dependencies in MECOM-rearranged (r) AML: HNT-34 cell line (AID 2202234);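 note: plate controls were vehicle wells for no effect and cell-free wells for full effect; nearly all actives have a fitted effect of over 35% in size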
How it was run: as §2

[12] = BET inhibitor-based combinations targeting novel dependencies in MECOM-rearranged (r) AML: UCSD-AML1 cell line (AID 2202235);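 note: series mostly up to about 46 µM; plate controls were DMSO vehicle wells for no effect and blank wells for full effect; nearly all actives have a fitted effect of over 40% in size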
How it was run: as §2

[13] = BET inhibitor-based combinations targeting novel dependencies in MECOM-rearranged (r) AML: AML-191 cell line (AID 2202236;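 note: plate controls were vehicle wells for no effect and wells without cells for full effect; nearly all actives have a fitted effect of over 35% in size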)
How it was run: as §1

[14] = BET inhibitor-based combinations targeting novel dependencies in MECOM-rearranged (r) AML: AML-194 cell line (AID 2202237;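 note: plate controls were vehicle wells for no effect and wells without cells for full effect; nearly all actives have a fitted effect of over 40% in size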)
How it was run: as §1

Nc1ccc2c(c1)S(=O)(=O)NC2=O
inactive: Potency [1] | Potency [2] | Potency [3] | Potency [4] | Potency [5] | Potency [6]

CN(Cc1ccco1)c1ncnc2ccc(-c3cccnc3)cc12
inactive: Potency [1] | Potency [2] | Potency [3] | Potency [5]
active: Potency [7] 7.98 µM | Potency [6] 11.3 µM

CC(C(=O)O)c1ccc2c(c1)CC(=O)c1ccccc1S2 (centres undefined)
inactive: Potency [1] | Potency [2] | Potency [3] | Potency [7] | Potency [5] | Potency [6] | viability [8] 114% | Potency [9] | Potency [10] | Potency [11] | Potency [12] | Potency [13]

CC(C)c1ccccc1-c1nc2c(c(NCc3ccc(-c4cccnc4)cc3)n1)CCNC2
inactive: Potency [1] | Potency [2] | Potency [3] | Potency [4] | Potency [5] | Potency [6]

COc1ccc(C2Nc3ccccc3C(=O)N2Cc2ccccc2)cc1COc1ccc(Cl)cc1 (centres undefined)
inactive: Potency [1] | Potency [3] | Potency [5]
active: Potency [2] 5.65 µM

Cc1cnc(-c2ccccc2C(F)F)nc1NCc1ccc(-n2ccnn2)cc1
active: Potency [1] 25.1 µM | Potency [2] 4.47 µM
inactive: Potency [3] | Potency [5]

O=C(CCCc1ccc2cccnc2n1)NCc1cc(-c2ccc(F)c(C(F)(F)F)c2)no1
inactive: Potency [1] | Potency [2] | Potency [3] | Potency [4] | Potency [5] | Potency [6] | Potency [9] | Potency [12] | Potency [14]

Cc1ccc(OCCn2c(CCNC(=O)c3cccnc3)nc3ccccc32)cc1
inactive: Potency [1] | Potency [2] | Potency [3] | Potency [4] | Potency [5] | Potency [6]

S=C(Nc1cc(Cl)ccn1)N1CCN(c2cccc(Cl)c2Cl)CC1
active: Potency [1] 15.8 µM | Potency [2] 3.98 µM | Potency [4] 25.2 µM | Potency [6] 3.18 µM
inactive: Potency [3] | Potency [5]

Cc1cc(N[S+](=O)([O-])c2ccc(NC(=O)Cc3ccc4nccnc4c3)cc2)no1
inactive: Potency [1] | Potency [2] | Potency [3] | Potency [5]

Cc1ccc(OCCn2c(CCNC(=O)c3cccs3)nc3ccccc32)cc1
inactive: Potency [1] | Potency [2] | Potency [3] | Potency [5]
active: Potency [4] 31.8 µM | Potency [6] 12.7 µM

O=C1c2ccccc2C(=O)N1Cc1cccnc1
inactive: Potency [1] | Potency [2] | Potency [3] | Potency [4] | Potency [5] | Potency [6]

CC1CC(O)CC(C)(C)C1(O)CCO (centres undefined)
inactive: Potency [1] | Potency [2] | Potency [3] | Potency [4] | Potency [6]

O=[N+]([O-])c1ccccc1CSc1nc2ncc(Br)cc2[nH]1
inactive: Potency [1] | Potency [2] | Potency [3] | Potency [4] | Potency [5]
active: Potency [6] 12.7 µM

NC(=O)C[C@H](N)C(=O)Nc1ccc(Cl)cc1C(=O)c1ccc[nH]1
inactive: Potency [1] | Potency [2] | Potency [3] | Potency [4] | Potency [5] | Potency [6]

O=C1NS(=O)(=O)c2cc(Br)ccc21
inactive: Potency [1] | Potency [2] | Potency [3] | Potency [4] | Potency [5] | Potency [6]

CC(C)c1ccccc1-c1nc(NCC2CCN(c3cccnc3)CC2)c2ccccc2n1
inactive: Potency [1] | Potency [2] | Potency [3] | Potency [5]

COc1cc([C@@H](O[C@@H]2O[C@H](CO)[C@@H](O)[C@H](O)[C@H]2O)[C@@H]2CO[C@H](c3ccc(O)c(OC)c3)[C@H]2CO)ccc1O
inactive: Potency [1] | Potency [2] | Potency [3] | Potency [4] | Potency [6]

Cc1nnc(-c2cnn(C)c2N)n1CCc1ccccc1
inactive: Potency [1] | Potency [2] | Potency [3] | Potency [4] | Potency [5] | Potency [6]

O=C(Nc1cccc([S+](=O)([O-])Nc2ccccc2F)c1)c1ccccc1
inactive: Potency [1] | Potency [2] | Potency [3] | Potency [4] | Potency [5] | Potency [6]

CN(C)c1ccc(/C=C/C(=O)Nc2cccc([S+](=O)([O-])Nc3ccccc3F)c2)cc1
inactive: Potency [1] | Potency [2] | Potency [3] | Potency [5]

COc1ccc(C2Nc3ccccc3C(=O)N2Cc2ccccc2)cc1COc1cccc(C(F)(F)F)c1 (centres undefined)
active: Potency [4] 20.1 µM
inactive: Potency [1] | Potency [2] | Potency [3] | Potency [5] | Potency [6]

COc1cccc(CCC(=O)NCCc2nc3ccccc3n2CCOc2ccc(C)cc2)c1
active: Potency [6] 6.34 µM
inactive: Potency [1] | Potency [2] | Potency [3] | Potency [4] | Potency [5]

O=C(/C=C/c1ccc2c(c1)OCO2)Nc1cccc([S+](=O)([O-])Nc2ccccc2F)c1
inactive: Potency [1] | Potency [2] | Potency [3] | Potency [4] | Potency [5] | Potency [6]

O=C(O)CSc1cc(NS(=O)(=O)c2ccc(Br)cc2)c2ccccc2c1O
active: Potency [1] 1.79 µM | Potency [3] 7.08 µM | Potency [4] 0.4 µM | Potency [5] 0.631 µM | Potency [6] 0.565 µM
inactive: Potency [2]

Cc1c(Cl)cccc1NS(=O)(=O)c1cc2c(cc1Cl)CCC(=O)N2
active: Potency [4] 12.7 µM
inactive: Potency [1] | Potency [2] | Potency [3] | Potency [5] | Potency [6]

NC1CCN(c2nc(-c3ccc(Br)cc3)cs2)CC1
inactive: Potency [1] | Potency [2] | Potency [3] | Potency [4] | Potency [5] | Potency [6]
